Assay results reported in ChEMBL document CHEMBL3988442, “University of Dundee, Small-Polar-MMV Screening Library” (2021).
The whole screen tested about 48,000 compounds, of which about 13,000 (27%) showed an effect of 50% or more. Some of the results follow.

test system: Wolbachia pipientis; assay: Anti-Wolbachia Cell-Based Screen; assay type: functional; set-up: scale not given: in the data most compounds retested in dose-response had high values; settings: 5 µM

Row | Compound | Percent Effect
1 | CC(C)(C)c1cnc(CN2CCC[C@H]2CO)o1 | -3.159%
2 | Cc1ccc(C)c(OCc2cc(C(=O)N(C)Cc3cnn(C)c3)no2)c1 | -13.61%
3 | Cc1ccc(N2CCC3(CCC(=O)N3)CC2)nn1 | -16.01%
4 | CCC(C(=O)NCC1CCN(c2cnn(C)c(=O)c2)CC1)n1cccn1 (centres undefined) | 4.446%
5 | CNC(=O)c1cc(NC(=O)NCC2CCS(=O)(=O)C2)ccc1OC (centres undefined) | -3.737%
6 | CCc1noc(C)c1C(=O)N1CCCN(Cc2cscn2)CC1 | 149%
7 | CNCCCNc1nc(C2CCCC2)nc2c1cnn2C | -5.607%
8 | COc1cccc(C2(NC(=O)CCNC(C)=O)CC2)c1 | -8.972%
9 | COc1ccc(CN(Cc2cncn2C)CC2CCCO2)cc1.O=C(O)CC(O)(CC(=O)O)C(=O)O (centres undefined) | 108.8%
10 | Cn1ccnc1CN1CCC2(CC1)CCN(Cc1ccoc1)C2.O=C(O)C(F)(F)F.O=C(O)C(F)(F)F | -4.24%
11 | Cc1ccc(C(=O)N2CCC3(CCCN(c4ncc(F)cn4)C3)C2)cn1.O=C(O)C(F)(F)F (centres undefined) | 104%
12 | Cc1c(CN2CCc3[nH]cnc3C2C2CC2)[nH]c2ccc(F)cc12 (centres undefined) | 10.14%
13 | Cc1cc2nc(C(=O)NCc3cccnc3N(C)C)cc(C)n2n1 | -11.37%
14 | CCc1ncc(CN2C[C@@H]3C[C@@H](O)CN3C[C@@H]2Cc2ccccc2)cn1 | 90.44%
15 | Cc1cc(C(C)(O)CNC(=O)C2(C)CCCC2)c(C)o1 (centres undefined) | -0.4765%
16 | CN(C)C(=O)c1c[nH]nc1C1CCN(S(=O)(=O)c2cccc(Cl)c2)CC1 | 103%
17 | CNC(=O)CN1CCC(NC(=O)CC(C)CCc2ccccc2)CC1 (centres undefined) | 1.042%
18 | COCc1ncc(CN2CCN(C)C(=O)C2C)cn1 (centres undefined) | 4.151%
19 | O=C(Cn1cnc2ccccc2c1=O)Nc1cc(C2CC2)n[nH]1 | 0.387%
20 | CC(C)(C)c1coc([C@@H]2COCCN2Cc2cnc3ccccc3c2)n1 | -14.41%
21 | Cc1nc(CN(C)C2CCN(Cc3nnc(C4CC4)o3)C2)no1 (centres undefined) | 115.8%
22 | COCC1CN(Cc2ccc(OC)cc2)S(=O)(=O)c2cnccc2O1 (centres undefined) | 99.8%

Row | Compound | Percent Effect
23 | Cc1cnn(CC(=O)N2CCCN(Cc3cnn(C(C)C)c3)CC2)c1 | 117.3%
24 | CC(C)Cc1ncc(CNc2cnccc2CO)s1 | 2.618%
25 | CC(C)(C)c1ncc(C(=O)N2CCC(N3CCSCC3)CC2)c(O)n1 | -20.12%
26 | O=C(NCc1nnc2n1CCC2)c1ccc(Br)s1 | 111.9%
27 | O=S(=O)(N1CCOCC1)N1CCOC(CCCc2ccccc2)C1 (centres undefined) | 5.354%
28 | CNC[C@H]1CC[C@H](c2cc(CN(C)C(=O)c3cnccn3)n(C)n2)CC1.Cl | 49.34%
29 | O=c1n(CCSCc2ccccc2F)nc2ccccn12 | 16.6%
30 | Cc1noc(C)c1CC(=O)OCC(=O)N1CCc2sccc2C1 | 3.916%
31 | CCNc1ncnc2c1CN(C1CCCNCC1)C(=O)CN2C (centres undefined) | 112.3%
32 | Cn1cc(S(=O)(=O)N2CCCC2Cn2ccnc2)cc1C(N)=O (centres undefined) | -5.902%
33 | CCOc1ccc(S(=O)(=O)NC(=O)c2c(C)noc2C(C)C)cc1 | 3.193%
34 | O=C1CCC2(CCOC2)CN1Cc1nc2ccc(Cl)cc2[nH]1 (centres undefined) | -5.094%
35 | Cc1cnn(CC2CCCN2C(=O)c2n[nH]c(=O)c3ccccc23)c1 (centres undefined) | 115%
36 | Cc1nc[nH]c1-c1nccn1CCCN(C)C | -1.575%
37 | CN(c1ncccc1CNC(=O)c1cscn1)C1CCCCC1 | -0.9499%
38 | COc1cccc(N2CCC(CNC(=O)N(C)Cc3ccco3)C2)c1 (centres undefined) | -2.761%
39 | Cc1cccc(SC2CCN(C(=O)CCCn3cnnn3)CC2)c1 | 97.25%
40 | CNC(=O)[C@H]1C[C@@H]2CN(S(=O)(=O)c3ccc(C)cc3)C[C@@H]2N1C.O=C(O)C(F)(F)F | -6.65%
41 | CN(C)c1ncc(-c2cc(C(=O)NC(C)(C)CO)n(CC3CC3)c2)cn1 | 111.9%
42 | CCOCc1ncn2c1CN(S(=O)(=O)c1ccc(C)cc1)CC2 | 1.086%
43 | Cc1cc(CS(=O)(=O)N(C)C(C)c2ccc(Cl)cc2)on1 (centres undefined) | 1.246%
44 | CSCC(C)(O)CNc1ccccn1 (centres undefined) | -2.267%

Row | Compound | Percent Effect
45 | Cc1cccc(C)c1Oc1ncccc1CNC(=O)C1(C)CCCNC1 (centres undefined) | 9.373%
46 | O=S1(=O)C[C@@H]2[C@H](C1)N(Cc1nc3ccccc3[nH]1)CCN2CC1CC1 | 0.3251%
47 | CCOc1ccc(C#N)cc1NC(=O)N1CCCC(NC(=O)CC)C1 (centres undefined) | -6.604%
48 | Cc1cccc(N2CCOCC3(C2)CN(c2ccoc2)C(=O)CO3)n1.O=C(O)C(F)(F)F (centres undefined) | 101.1%
49 | CCOc1ccc(CC(=O)N2CCCC2c2cc(C)on2)cc1 (centres undefined) | 5.942%
50 | CCCn1[nH]cc/c1=N\C(=O)CN1CCCC1Cn1cc(C)cn1 (centres undefined) | -13.34%
51 | O=C(c1c[nH]c(=O)[nH]1)N1CCc2ccccc21 | 14.35%
52 | Cc1cn(CC(=O)NC2CCN(CC3CC3)CC2)c2ccccc12 | -11.31%
53 | Cc1noc(C)c1S(=O)(=O)N(CC(N)=O)CC(C)C | 2.709%
54 | CN(CCn1cccn1)S(=O)(=O)N1CCCC1c1ccco1 (centres undefined) | -2.44%
55 | CN(C)c1nccc(NCc2cc(-c3ccco3)n[nH]2)n1 | 126.3%
56 | Cn1cc(-c2csc(N3CCSCC3)n2)cn1 | -8.104%
57 | CC(NC(=O)c1cccc(CCC(C)(C)O)c1)c1nnc(N)s1 (centres undefined) | -8.452%
58 | Cc1c(C(=O)N[C@H]2CN(CCS(C)(=O)=O)C[C@@H]2C2CC2)cnn1C | 4.067%
59 | Cc1ccc2cc(C(=O)NCCN3CCS(=O)(=O)CC3)c(C)nc2c1 | -6.636%
60 | Cc1noc(OCCOc2ccc(C#N)cc2)n1 | 1.206%
61 | CN(C)C1CCC2(CCN(Cc3cccnc3)CC2)c2ccccc21.O=C(O)C(F)(F)F.O=C(O)C(F)(F)F.O=C(O)C(F)(F)F (centres undefined) | 103.9%
62 | O=C(O)C(F)(F)F.O=C(O)C(F)(F)F.c1snnc1CN1C[C@H]2CCC[C@@H](CN3CCOCC3)[C@H]2C1 | 4.838%
63 | CN(C)CCN1C(=O)CCC12CCN(C(=O)CC1CC1)CC2 | 92.35%
64 | O=C(NCCC(=O)N1CCCC1)c1nn(-c2ccccc2F)cc1O | -1.899%
